Data on 40 compounds can be found in ChEMBL document CHEMBL3433997, “St. Jude Leishmania screening dataset” (2016).

Each structure is given as a SMILES string.

In this assay the target is Solute carrier family 2, facilitated glucose transporter member 1 (Homo sapiens) (UniProt P11166). The experiment in a line: ST_JUDE_LEISH: Cytotoxicity at 2uM final concentration against transgenic Leishmania Mexicana promastigotes LmGLUT1 that are glucose transport deficient and complemented with the human glucose transporter GLUT1. Activity is measured by DNA content using SYBR green in vitro. The format is functional.
Sequence of Solute carrier family 2, facilitated glucose transporter member 1 (Homo sapiens) (P11166 whole entry): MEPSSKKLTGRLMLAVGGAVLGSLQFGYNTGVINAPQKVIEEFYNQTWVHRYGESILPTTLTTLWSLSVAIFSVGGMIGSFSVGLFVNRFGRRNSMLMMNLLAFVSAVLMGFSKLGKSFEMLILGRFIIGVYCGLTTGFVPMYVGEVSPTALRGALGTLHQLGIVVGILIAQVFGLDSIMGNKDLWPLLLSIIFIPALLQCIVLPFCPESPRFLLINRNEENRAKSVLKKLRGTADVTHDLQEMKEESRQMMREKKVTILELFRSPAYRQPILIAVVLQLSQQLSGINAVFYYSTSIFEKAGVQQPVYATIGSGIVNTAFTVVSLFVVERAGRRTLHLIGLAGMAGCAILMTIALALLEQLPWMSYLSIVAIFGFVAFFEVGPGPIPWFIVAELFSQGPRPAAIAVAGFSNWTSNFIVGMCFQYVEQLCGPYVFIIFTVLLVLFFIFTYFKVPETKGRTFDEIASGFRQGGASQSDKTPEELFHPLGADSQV
With `O=C(/C=C/c1ccc(Cl)c(Cl)c1)NCCCCCN1CCCN(C(=O)Nc2ccc(Cl)cc2)CC1`, the inhibition came out at 0.39%.

Consider `Cc1[nH]c(C)c(-c2ccc(-c3ccc(OC(F)(F)F)cc3)nc2)c(=O)c1Br`, for which the inhibition amounted to 9.71%. As to `CSc1ccc2ccccc2c1CNCCCCCCNCc1c(SC)ccc2ccccc12`, the inhibition is 1.24%. The result for `Cc1cc(Nc2cccc(C(F)(F)F)c2)nc(N)n1` reads 0.43%.

As for `O=C(NCC1CCN(Cc2ccc3c(c2)OCCO3)C1)c1cc(-c2cccc(C(F)(F)F)c2)cs1` (stereo not given), the inhibition is -2.67%. The value for `c1cc(CNCCc2ccncc2)cc(-c2ccc(-c3nc4ccccc4[nH]3)s2)c1` was 0.32%; that for `CC(Cc1ccc(NC(=O)c2ccc(CNCc3ccccc3)cc2)cc1)N(CCc1cccc(Cl)c1)C(=O)OC(C)(C)C` (stereo not given) was 6.08%; that for `CN1C(=C2SC(=Nc3ccc4ncccc4c3)N(Cc3ccccc3)C2=O)Sc2ccc(Cl)cc21` was 1.22%. The value for `CCn1c(-c2nonc2N)nc2c(-c3cccc(NC(=O)Nc4ccc(Cl)cc4)c3)ncc(OCCCN)c21` was 1.03%; that for `O=C(NC1CCN(c2ccnc3cc(Cl)ccc23)C1)c1ccc(F)cc1` (stereo not given) was 2.4%. The value for `CCCc1cc(OC)c(C[C@H]2c3cc(O)c(Cl)cc3CCN2C)cc1OC` was 0.24%; that for `Cc1ccc(CN2CCCN(Cc3cccc(NC(=O)c4cc5ccccc5s4)c3)CC2)cc1C` was 0.56%; that for `Cc1ccc(Nc2ccnc3ccc(C(F)(F)F)cc23)cc1O` was 4.92%.

Take `CCCNCc1ccc(-c2ccc(CN(CCOC)C(=O)c3cscn3)cc2)nc1`: the inhibition is 1.92%. The value for `CCOC(=O)CCCCOc1c(OC)cc(Cc2cnc(N)nc2N)cc1OC` was 6.18%; that for `OCCNc1nc(Nc2ccc(F)cc2)nc2ccccc12` was 3.51%. As for `CC1CCCCN1CCCNc1nc(NCc2ccccc2)c2ccccc2n1` (stereo not given), the inhibition worked out at 23.1%. Regarding `Clc1ccc2nc(-c3cccnc3)[nH]c2c1`, the inhibition was 6.05%. The value for `Cn1nc(C(F)(F)F)c(-c2ccc(F)cc2)c1NC(=O)Nc1ccc(F)cc1F` was 2.96%; that for `CS(=O)(=O)CCOCc1ccc(-c2ccc3ncnc(Nc4ccc(OCc5cccc(F)c5)c(Cl)c4)c3c2)o1` was 6%; that for `CCOc1ccc(C(=O)Nc2cc(Br)c3c(c2)CNCC3)cc1C#N` was 6.36%. The result for `CCN(CC)CCn1c(=N)n(CC(=O)c2ccc(-c3ccccc3)cc2)c2ccccc21` reads 0.58%; that for `CN1CCN(c2cc(NC(=O)c3ccc(-c4ccc(Cl)cc4)cc3)ccc2Cl)CC1`, -0.77%; that for `COc1ccc2nccc(N/N=C/c3cccc([N+](=O)[O-])c3)c2c1`, 3.18%.

For `CC(C)(C)C1CC(=O)CC2C(=O)N(c3ccc(Br)cc3)C(=O)C21` (stereo not given), the inhibition was determined as 2.94%.

As for `COc1cc2nc(N3CCC(CNC(=O)c4ccc(NC(=O)c5ccc(Cl)cc5)cc4)CC3)nc(N)c2cc1OC`, the inhibition worked out at 0.04%.

Take `O=C(Nc1cccc(-c2cccc(-c3nc4ccccc4[nH]3)c2)c1)Nc1ccc2c(c1)OCO2`: the inhibition was found to be 4.3%. Regarding `CCN(CC)CCOc1ccc(Nc2ncc3cc(-c4c(Cl)cccc4Cl)c(=O)n(C)c3n2)cc1`, the inhibition amounted to 75.8%. As for `COc1ccc(CN(C)CC(O)COc2ccc(NC(=O)c3cccc4c(=O)c5cccc(OC)c5[nH]c34)cc2)cc1OC` (stereo not given), the inhibition stood at 7.62%. The result for `O=C(Nc1ccccc1)c1nn(CCCN2CCC(N3CCCC3)CC2)cc1-c1ccc(Cl)c(Cl)c1` reads 2.06%.

As to `Cc1[nH]c(C)c(-c2ccc(OCc3ccc(F)cc3)cc2)c(=O)c1Br`, the inhibition came to 0.17%. The value for `CCOc1ccc(C(=O)Nc2cc3c(c(C(F)(F)F)c2)CCNC3)cc1Cl` was 7.38%; that for `CCCC(C(=O)OCCN(CC)CC)(c1ccc(Cl)cc1)c1ccc(Cl)cc1` was 4.77%.

Take `Cn1cc(CCNc2ccnc(N3CCC(c4ncc[nH]4)CC3)n2)c2ccccc21`: the inhibition was -2.77%. The result for `Clc1cnc2ccc3c(c2c1CCN1CCC(NCc2cc4c(cn2)OCCO4)CC1)OCCO3` reads 27.3%; that for `CCCCCCCCn1c2c(c(=N)c3c1CCC3)CCC2`, 87.3%. Turning to `O=C(Nc1ccc2c(c1)OCO2)c1cc(-c2cccnc2)cnc1NCc1ccc2c(c1)OCO2`, the inhibition was 0.99%. For `CC(C)CNCc1cccc(-c2cccc(CN(CCN(C)C)C(=O)Nc3ccccc3)c2)c1`, the inhibition turned out to be 2.46%.

Turning to `NC(=O)c1cnc2cc(-c3ccoc3)ccc2c1Nc1ccc(NC(=O)Nc2ccccc2Cl)cc1`, the inhibition was determined as 2.28%. `Cc1cccc2nc(-c3cccc(-c4ccc(CNCCCN5CCCC5=O)cc4)c3)[nH]c12`: the inhibition is 9.26%.
